Only some compounds are listed: those with a hit (about 2.9% of all), similar ones and a draw of the others.
Cardio protect: myocardial damage modulation in H9c2 cells | H9c2 cardiomyocytes, H2O2 injury protection, ATPLite, 2 h | protection from H2O2 cell death, % at 20 µM | 360,000 tested, 0.63% active | AID 588492;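 active means compounds giving at least 50% protection of heart cells from peroxide-induced death in the single-dose screen, raw or plate-pattern-corrected value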;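 further: 0% = DMSO wells with peroxide and 100% = DMSO wells without peroxide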
APOBEC3A inh: blocks human APOBEC3A ssDNA deamination. P31941. recombinant A3A, FAM/TAMRA ssDNA deamination fluorescence. inhibition, % at 20 µM. 330,000 tested, 0.41% active. AID 493011;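 active means at least 40% inhibition at 20 µM here, with at most 30% in a related deaminase screen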;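 further: plate controls were A3A with DMSO for no effect and wells lacking A3A enzyme for full effect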
Target sequence (P31941 whole entry, looked up): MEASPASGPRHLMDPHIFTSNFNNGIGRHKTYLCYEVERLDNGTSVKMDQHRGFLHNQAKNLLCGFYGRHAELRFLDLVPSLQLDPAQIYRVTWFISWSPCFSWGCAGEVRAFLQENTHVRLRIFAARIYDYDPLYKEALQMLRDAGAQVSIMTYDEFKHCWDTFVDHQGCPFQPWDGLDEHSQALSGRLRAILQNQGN
APOBEC3G inh: inhibitors of human APOBEC3G DNA deaminase. Q9HC16. recombinant A3G, ssDNA deamination FAM/TAMRA fluorescence. inhibition, % at 20 µM. 330,000 tested, 0.28% active;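 active means inhibition of at least 40% at 20 µM, with no more than 30% in the related APOBEC3A deaminase screen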;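 further: plate controls were DMSO wells with A3G for no effect and wells lacking A3G enzyme for full effect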
Target sequence (Q9HC16 whole entry, looked up): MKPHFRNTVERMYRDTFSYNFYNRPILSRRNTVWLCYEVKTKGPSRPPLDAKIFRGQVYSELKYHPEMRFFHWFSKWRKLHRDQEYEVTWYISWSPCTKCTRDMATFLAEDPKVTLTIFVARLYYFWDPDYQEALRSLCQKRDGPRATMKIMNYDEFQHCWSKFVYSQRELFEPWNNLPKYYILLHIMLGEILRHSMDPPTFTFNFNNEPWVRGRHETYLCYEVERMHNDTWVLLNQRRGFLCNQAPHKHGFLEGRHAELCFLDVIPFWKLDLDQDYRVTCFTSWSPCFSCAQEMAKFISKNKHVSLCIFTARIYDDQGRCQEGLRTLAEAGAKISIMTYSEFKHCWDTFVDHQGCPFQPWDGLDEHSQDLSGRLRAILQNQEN
PfGluPho inh: PfG6PD (Plasmodium falciparum) enzyme inhibition; PfGluPho enzyme, NADPH resazurin-diaphorase fluorescence; inhibition, % at 20 µM; 350,000 tested, 0.78% active;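 active means inhibition reaching at least a set limit at 20 µM in the primary screen, cut at about 59% in these data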;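 further: 0% = DMSO wells with substrate and 100% = DMSO wells lacking glucose-6-phosphate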
H9c2 TAG inh: reduces triacylglycerol accumulation in H9c2 cells | Nile Red lipid (TAG) fluorescence; cells loaded with 200 µM oleic acid | inhibition, % at 12.5 µM | 230,000 tested, 0.66% active | AID 651582;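 active means pattern-corrected inhibition of lipid staining of at least 50% with the nuclear-stain viability signal not falling by more than 50%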;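 further: 0% = DMSO wells and 100% = triacsin C control wells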
NadD block: blocks S. aureus nicotinate mononucleotide adenylyltransferase | purified NadD enzyme, colorimetric absorbance read-out | inhibition, % at 20 µM | 360,000 tested, 0.78% active; in the data active means inhibition above about 26%
An asterisk follows results filed as active; x = no result shown.

SMILES	Cardio protect	APOBEC3A inh	APOBEC3G inh	PfGluPho inh	H9c2 TAG inh	NadD block
CC(=O)c1nnn(-c2ccc([N+](=O)[O-])cc2)c1C	3.2	4.4	2.9	7.4	-5.6	-3.9
CCN(C(=O)COC(=O)CNS(=O)(=O)c1ccc(SC)c([N+](=O)[O-])c1)C1CCCCC1	-14.9	19.1	1.4	3.3	0.9	-6.0
CCOC(=O)[C@@H]1[C@H]2COc3ccc(Br)cc3[C@H]2N2C(=O)N(c3ccc(C(F)(F)F)cc3)C(=O)[C@]12C	-5.6	-4.5	-8.0	8.6	5.0	-2.9
CCOC1=C2CN(S(=O)(=O)c3ccc(C)cc3)[C@H](c3cccc4ccccc34)C[C@H]2C(C#N)(C#N)C(C#N)(C#N)C1	-6.6	x	x	x	x	30.0*
O=C(Nc1c2ccccc2nc2ccccc12)C(Cl)(Cl)Cl	1.5	8.9	9.0	10.6	66.1*	-4.2
COC(=O)CCC(=O)OC1(C)C(=O)C2=CN(Cc3ccc4c(c3)OCO4)C(c3ccc(OC)cc3)=CC2=C(Br)C1=O (stereo not drawn)	-4.0	-8.0	-11.2	66.9*	x	18.2
CC(OC(=O)Cn1[nH]c(=O)c2ccccc2c1=O)C(=O)Nc1ccc(F)cc1Cl (stereo not drawn)	67.0*	4.9	0.1	-1.0	-22.2	1.4
COc1cc(C(=O)NC2CCN(C)CC2)ccc1Nc1ncc2c(n1)N(Cc1ccccc1)CCC(=O)N2C	3.1	x	x	5.7	87.4*	-3.9
COc1cc(C(=O)NC2CCN(C)CC2)ccc1Nc1ncc2c(n1)N(C1CCCCC1)CCC(=O)N2C	-5.7	x	x	16.0	96.0*	-3.9
COc1cccc(/C=C2/SC(=S)N(CC(=O)NNC(=O)c3ccccc3OC)C2=O)c1	-0.3	1.5	-7.4	-15.3	x	39.3*
CC(C)N1CCC1(C)C(=O)Nc1ccc2cn[nH]c2c1 (stereo not drawn)	6.1	x	x	x	10.4	-0.2
CC(=O)Nc1ccc(NC(C)=O)s1	-1.6	-4.5	-4.8	1.2	-13.5	6.5
COc1ccc2nc(SC(C)C(=O)NC3CCCC3)[nH]c2c1 (stereo not drawn)	1.5	0.7	-4.1	17.5	3.6	1.8
O=C(Nc1ccccc1N1CCCCC1)c1ccc(F)cc1	-1.2	0.6	-2.2	11.8	-16.8	-2.0
O=C(/C=C/c1ccccc1)NC(=S)NNC(=O)c1cnccn1	57.1*	-4.8	-13.7	-9.2	3.2	-3.7
C/C(=N\NC(=O)c1cc(-c2cccnc2)nc2ccccc12)c1ccc(O)cc1O	51.6*	7.1	-3.8	-28.9	x	20.4
COc1ccc(CCCc2nnc(SCc3nc4ccccc4c(=O)[nH]3)n2C)c(C)c1	4.4	6.0	-3.9	-8.9	3.1	-7.7
CNc1cc(-c2cccc(OC)c2F)nc2ccnn12	3.1	x	x	x	2.3	2.5
Cc1nn(-c2ccccc2)c(C)c1-c1cc(C(=O)N/N=C/c2ccc(O)cc2)[nH]n1	56.5*	-1.6	-7.2	19.8	2.5	11.6
C=CCNc1nc(-c2ccccn2)nnc1-c1ccccc1	73.0*	-2.3	-2.4	0.3	-93.8	11.4
COc1ccc(CCCc2n[nH]c(=S)n2C)cc1C	-11.9	-0.8	26.7	27.0	-5.4	6.6
Cc1ccc(NS(=O)(=O)c2cc(-c3n[nH]c(=O)c4ccccc34)ccc2C)cc1	50.4*	3.0	0.6	44.4	x	1.8
O=C1N/C(=C/c2cccn2-c2ccc(F)cc2)C(=O)N1Cc1ccccc1F	-2.3	-2.8	0.9	-15.7	x	6.1
COc1ccccc1N(C(=O)CCl)c1cn(C(C)=O)c2ccccc12	-6.1	-4.3	-5.4	-12.7	73.7*	-3.2
C=CCOC(=O)C1=C[C@H](c2cn(C(C)=O)c3ccccc23)C[C@H](OCc2ccc(CO)cc2)O1	50.9*	-1.8	-5.2	16.0	-63.8	-2.5
SMILES	Cardio protect	APOBEC3A inh	APOBEC3G inh	PfGluPho inh	H9c2 TAG inh	NadD block
COc1cc(OC)cc(C(=O)NNC(=O)c2ccc3ccccc3n2)c1	44.1	2.2	-9.0	-13.4	-7.1	3.2
COc1ccc(CCCC(=O)N/N=C/c2cccc(OC)c2O)cc1C	53.4*	-2.0	-5.9	0.0	x	-5.0
O=C(COC(=O)Cc1ccccc1F)NNC(=O)c1ccc([N+](=O)[O-])cc1	0.0	-0.4	-10.0	-5.4	-6.5	3.7
Cc1[nH]c(=O)nc(NN=Cc2ccc(Cl)cc2)c1C(=O)Nc1ccc(Cl)cc1	-13.0	x	x	1.5	21.3	9.1
COC(=O)Nc1ccc(OCC(=O)N2CCOCC2)cc1	0.7	0.1	-0.2	1.3	x	3.5
Nc1ccc(N)c(C(=O)O)c1	-12.6	98.5	89.2	70.9*	6.2	33.4*
c1coc(-c2nnc3sc(-c4cccs4)nn23)c1	53.1*	5.7	5.9	3.9	7.5	2.5
COc1cccc(/C=N/NC(=O)CNC(=O)c2ccncc2)c1O	59.9*	-5.5	-4.0	-52.0	x	-2.6
Cc1ccc(NCCN(C)C)c2c(=O)c3cc(O)ccc3sc12	-18.6	x	x	20.8	63.3*	-0.5
COc1ccc(S(=O)(=O)N(CC(=O)NC2CC2)C2CCCCC2)cc1Cl	-1.7	3.5	-0.2	7.9	x	-3.1
CC(C)(C)S(=O)(=O)N1C[C@@H]2CC/C=C\C/C(c3ccccc3)=C\2[C@H]1CCO	-1.8	x	x	13.4	0.7	-1.3
CCOC(=O)c1nc(Nc2ccc(C(C)=O)cc2)c2ccccc2n1	82.3*	-2.2	-6.8	17.5	16.5	2.1
CN(C)S(=O)(=O)n1cc(/C=C(\NC(=O)c2ccccc2F)C(=O)NCCN2CCOCC2)c2ccccc21	75.3*	x	x	2.1	3.7	-4.7
O=C(CCc1ccc(S(=O)(=O)N2CCOCC2)cc1)Nc1nc(COc2ccccc2)cs1	-5.8	1.8	-0.7	7.1	x	-7.0
CCN(CC)C(=O)CSC1=N/C(=C/c2ccco2)C(=O)N1c1ccc(OC)c(Cl)c1	9.6	7.1	2.6	31.3	x	20.1
Cc1ccc(C2C3=C(CCCC3=O)N=C3c4ccccc4C(=O)C32)cc1 (stereo not drawn)	15.6	-4.7	-3.9	39.6	x	2.5
O=C(CCC(=O)c1ccc(F)cc1)Nc1cccc(S(=O)(=O)Nc2cccc(Cl)c2)c1	-9.5	-0.2	-1.7	-0.7	x	-10.4
COc1cc(/C=N/n2c(-c3ccc4c(c3)NC(=O)CO4)csc2=Nc2cccc(C)c2)ccc1O	5.4	-0.2	2.5	25.8	x	34.6*
CC(C)C[C@@H](CN1CCCC1CN1C(=S)NC[C@@H]1Cc1ccccc1)N1C[C@H](Cc2ccccc2)N(CC2CCCCCC2)C1=S (stereo partly drawn)	x	x	x	x	x	21.7
COC(=O)c1ccc(NC(=O)N(c2ccccc2)c2ccccc2)cc1	-4.4	-5.1	-5.2	13.7	x	-4.0
O=c1[nH]n2c(=O)c3c([nH]c2c1N=Nc1cccc(Cl)c1)CCCC3	4.1	-1.8	-5.4	12.8	5.7	24.6
O=C(O)CCc1ccc(-c2ccccc2)o1	-1.0	6.0	16.3	66.1*	-0.4	1.7
